High-throughput results from PubChem BioAssay.
Most compounds without a hit are left out; they make up all but 3.2% or so of the library.
Tau fil binding: tau filament binding | P10636 | recombinant tau filaments, thioflavin S fluorescence, 15 h; filaments grown with octadecylsulfate alongside compound | Potency, µM (doses to about 57.1 µM) | 71,000 compounds, 2% hits | AID 596;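 note: actives lower thioflavin S fluorescence by blocking filaments or displacing dye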
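Quantitative HTS: thioflavine S signal from ODS-induced tau filaments, excited at 450 nm, emission 510 nm. Conditions: 1 uM tau, 30 uM ODS, 15 h at 37 C, pH 7.4.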
Hsp90 Hop PPI: changes Hsp90-Hop TPR2A binding signal, up or down; AlphaScreen TPR2A-His6 binding biotin-Hsp90 C-terminal peptide; Potency, µM (titrated, usually from 57 µM); 71,000 compounds, 0.44% hits; active = well fitted curve in either direction with a large enough effect; inconclusive = small, poorly fitted or top-dose-only effect, or another doubt
ALOX15 inhib: inhibitors of human 15-lipoxygenase (ALOX15); P16050; purified 15hLO-1, xylenol orange hydroperoxide absorbance; Potency, µM (doses to about 57.1 µM), hits mostly inhibitors; 74,000 compounds, 1.4% hits; note: nearly all actives have a fitted effect of over 55% in size
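Quantitative HTS in 25 mM Hepes pH 7.5 containing 0.01% Triton X-100: human 15hLO-1 at 40 nM, arachidonic acid at 50 uM, 6 min turnover. Product quantified via ferrous oxidation/xylenol orange, 573:405 nm absorbance ratio.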
USP2a inhib: blocks human ubiquitin-specific protease USP2a; USP2a enzymatic assay, qHTS inhibition; Potency, µM (doses to about 38.3 µM), hits mostly inhibitors; 60,000 compounds, 0.1% hits; note: nearly all actives have a fitted effect of over 60% in size
Target sequence (O75604 whole entry, looked up): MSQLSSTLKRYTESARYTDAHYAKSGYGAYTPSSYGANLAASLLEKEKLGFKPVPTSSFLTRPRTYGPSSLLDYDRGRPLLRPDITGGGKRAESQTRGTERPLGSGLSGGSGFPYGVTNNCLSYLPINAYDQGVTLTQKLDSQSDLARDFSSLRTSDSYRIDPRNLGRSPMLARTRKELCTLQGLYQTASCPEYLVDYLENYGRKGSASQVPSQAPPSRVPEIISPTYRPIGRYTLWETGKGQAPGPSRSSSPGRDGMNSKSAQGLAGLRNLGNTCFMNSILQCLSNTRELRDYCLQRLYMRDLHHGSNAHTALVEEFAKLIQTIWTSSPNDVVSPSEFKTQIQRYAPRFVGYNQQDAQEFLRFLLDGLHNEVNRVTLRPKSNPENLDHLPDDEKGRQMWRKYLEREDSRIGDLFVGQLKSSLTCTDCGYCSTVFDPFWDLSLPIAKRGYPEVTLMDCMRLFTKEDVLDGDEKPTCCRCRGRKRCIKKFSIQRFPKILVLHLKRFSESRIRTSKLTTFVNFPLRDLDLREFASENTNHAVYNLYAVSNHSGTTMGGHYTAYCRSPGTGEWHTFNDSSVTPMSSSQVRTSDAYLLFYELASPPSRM
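20 nM USP2 core + cpd, 30 min RT; add 20 nM Ub-PLA2/20 uM NBD C6-HPC; read Ex460/Em535 at 0 h and 2.5 h. Normalized to NEM; qHTS curve fit/classification.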
Hits are given with their value; n = inactive; u = inconclusive; x = not tested or not shown; ! = repeats disagree; [ ] = remark or other dose. Unless noted, calls come from the whole dose curve; as a rule, active = well fitted curve in the direction sought with a large enough effect; inconclusive = small, poorly fitted or top-dose-only effect, or another doubt; inactive = no such curve, though single readings can be large; an effect the other way counts as inactive or inconclusive.

SMILES | Tau fil binding | Hsp90 Hop PPI | ALOX15 inhib | USP2a inhib
CCC(c1nnnn1C(C)(C)C)N1CCN(c2cc(Cl)ccc2C)CC1 (configuration not stated) | n | n | n | n
Cc1cc2oc3c(c(=O)c2cc1C)C(c1ccc(F)cc1)N(CCCN1CCOCC1)C3=O (configuration not stated) | 20µM | n | n | x
Clc1cccc(Cl)c1C(Nc1nncs1)Nc1nncs1 | n[11.4 µM] | n[11 µM] | n[11.4 µM] | x
OCC(O)C(O)C(O)CO (configuration not stated) | x | x | n | n
COc1ccc(-c2cc(OC)c3c(C)oc(C)c3c(=O)c2)cc1OC | 25µM | n | n | n
Nc1ccc(O)cc1 | 16µM | n | u | x
COc1ccc(C2C3=C(CC(C)(C)CC3=O)Oc3ncn(Cc4ccco4)c(=N)c32)cc1 (configuration not stated) | 16µM | n | n | n
O=c1c2c([nH]c3ccc(Br)cc13)CCCC2 | n | n | n | n
Cc1nc(-c2ccccc2)cc(N2CCCC2)n1 | n[11.4 µM] | n[11 µM] | n[11.4 µM] | n[7.66 µM]
COc1cc(-n2nc(C)c3c2OC(N)=C(C#N)C3c2ccccc2)c(Cl)c(Br)c1O (configuration not stated) | 25.1µM | n | n | n
COc1ccc(C=Nc2c(O)ccc3ccccc23)cc1OC | 4µM | n[11 µM] | n[11.4 µM] | x
C=CCN1C(=O)CS/C1=C(\C#N)S(=O)(=O)c1ccc(C)cc1 | 16µM | u | n | n
NC(N)=NCCC[C@H](NC(=O)CC1(CC(=O)N2CCN(C3c4ccccc4NC(=O)c4ccccc43)CC2)CCCC1)C(=O)NCCn1c(=O)n(-c2ccccc2)n(-c2ccccc2)c1=O (some centres not stated) | x | x | 20µM | x
COC(=O)Nc1ccc(C)cc1NC(=O)OC | n | n | n | n
Cc1cc(C)n2nc3nc(N4CCCCC4)nc(-c4ccco4)c3c2n1 | 20µM | u | 16µM | n
Cn1cnnc1SCNC(=O)C(F)(F)F | n | n | n | n
CCOc1ccc2nc(NC(=O)CN3CCC(n4nnc5cc(F)ccc54)CC3)sc2c1 | n | n | n | n
O=C(Nc1c(F)cc(F)cc1Br)c1ccco1 | 16µM | n | n | n
COc1ccc2nc(N3CCC(C)CC3)c(C#N)cc2c1 | n | 25µM | n | x
C=CCn1c(-c2cccs2)nc2ccccc21 | n | n | n | n
Cc1ccc2c(c1)CC[C@H]1CC(=O)CC[C@@]21C | x | x | n | n
N#Cc1ccc(CN2CCCC3(CCN(C(=O)c4ccncc4)CC3)C2)cc1 | n | n | n | n
O=[N+]([O-])c1cc(Cc2cc([N+](=O)[O-])c3cccnc3c2O)c(O)c2ncccc12 | n[11.4 µM] | 1.6µM | n[11.4 µM] | x
Oc1cccc(C(=S)N2CCN(Cc3ccccc3)CC2)c1 | n | n | 13µM | n
CNC1=C(Br)C(=O)c2ccncc2C1=O | 16µM | u | n | x
SMILES | Tau fil binding | Hsp90 Hop PPI | ALOX15 inhib | USP2a inhib
CCCCCSc1nnc(-c2cc(Br)ccc2N)c(=O)[nH]1 | 10µM | n | n | n
Cc1ccccc1OCC(O)CO (configuration not stated) | x | x | n | n
COCCn1c(=O)c(-c2cccc(C#N)c2)nc2cnc(Oc3ccc(OC)cc3)nc21 | u | n | n | n
CN(C)S(=O)(=O)c1ccc(NC(=O)c2ccccn2)cc1 | n | n | n | n
COc1cccc(-c2cc3nc(-c4ccccc4)cc(N4CCC5(CC4)OCCO5)n3n2)c1 | n | 20µM | n | n
CCCOC(=O)c1ccc(NC(=O)c2cnccn2)cc1 | n | n | n | n
O=C1C(SCCO)=C(SCCO)C(=O)c2ccccc21 | 5.01µM! | u | n | n
COc1ccc2nc(N3CCC(O)CC3)c(C#N)cc2c1 | n | n | n | n
Cc1ccc(CC(Cc2nc3ccccc3[nH]2)c2nc3ccccc3[nH]2)cc1 (configuration not stated) | x | x | n | x
Fc1ccc(-n2[nH]nnc2=S)cc1N1CCCC1 | n | n | 25µM | n
C=Cc1c(C)c2cc3[nH]c(cc4nc(cc5nc(cc1[nH]2)C(C)=C5CCC(=O)O)C(CCC(=O)O)=C4C)c(C)c3C=C | 5µM | u | u | n
CN1CCN(Cc2c(C#N)c3ccccc3n2C)CC1 | n | n | n | n
CCCC(=O)Nc1ccc(OC[C@@H](O)CNC(C)C)c(C(C)=O)c1 | n | n | n | n
N#CC(C(=O)NCCc1ccccc1)c1nc2ccccc2nc1N1CCOCC1 (configuration not stated) | 2.5µM | n | n | n
CCCCCCn1c(-c2ccco2)nc2oc3cc(OC)ccc3c(=O)c2c1=O | 3.2µM | n | n | n
CCCCn1nc(NC(=O)c2cccs2)c2cc3cc(OC)ccc3nc21 | n | 20µM | u | n
COC(=O)C1=C(C)N=c2s/c(=C/c3cccs3)c(=O)n2C1c1cccs1 (configuration not stated) | 1µM | n | n | n
COc1ccccc1-c1cncnc1NCCNC(C)=O | n | n | 10µM | n
C=CC1=C(C)C2=Cc3c(C=C)c(C)c4[n]3[Sn+2][n]3c(c(C)c(CCC(=O)O)c3=CC3=NC(=C4)C(C)=C3CCC(=O)O)=CC1=N2 | u | 32µM | u | x
O=C(N1CCN(c2ccccc2)CC1)C12CC3CC(CC(C3)C1)C2 | n | n | n | n
CCN(CCCCOC(=O)c1ccc(OC)c(OC)c1)[C@@H](C)Cc1ccc(OC)cc1 | n | n | n | n
N#CC(=NCCO)C1=C(O)c2ccccc2C1=O | n[11.4 µM] | n[11 µM] | n[11.4 µM] | x
COc1ccccc1CNc1ncncc1-c1ccccc1Cl | n | n | u | n
C=CCn1c(N)c(-c2nc3ccccc3n2C)sc1=S | 16µM | n | n | n
CN(C)c1ccccc1CN1CCCN(Cc2ccccc2N(C)C)C1c1ccncc1 | n[11.4 µM] | n[11 µM] | n[11.4 µM] | x
SMILES | Tau fil binding | Hsp90 Hop PPI | ALOX15 inhib | USP2a inhib
Cc1ccccc1Cn1cc(NC(=O)c2cc3nc(-c4ccco4)cc(C(F)(F)F)n3n2)cn1 | 3.2µM | n | u | n
CCC1c2ccc(C)n2CCN1C(=O)Nc1ccccc1OC (configuration not stated) | n | n | 3.2µM | n
CS(=O)(=O)c1ccc(C(O)C(CO)NC(=O)C(Cl)Cl)cc1 (configuration not stated) | x | x | n | n
CC(=O)Nc1cc(-c2ccccc2)ccc1O | n | n | n | n
CCOC(=O)c1[nH]cnc1C(=O)O | n | 25µM | n | x
O=C(c1cnn2c(C(F)(F)F)cc(-c3ccco3)nc12)N1CCCCCC1 | u | n | n | n
CCc1ccccc1NC(=O)Cn1nnc(-c2cccs2)n1 | n | n | n | x
COc1ccc(/C=C/C(=O)c2cc(O)ccc2O)cc1 | x | x | 20µM | n
CCCn1c(-c2ccc(F)cc2)nc2c(N3CCC(N(C)C)C3)nc(C)nc21 (configuration not stated) | n | n | n | x
CCCn1c(-c2ccc(F)cc2)nc2c(N3CCN(C)CC3)nc(C)nc21 | n | n | 20µM | x
COC(=O)C1=C(C)N(Cc2ccccc2)[C@]23O[C@](C(=O)OC)(C(=O)N2C1c1ccccc1)C1CCCC(=O)C13 (some centres not stated) | x | x | n[11.4 µM] | x
NC(=O)c1cc(N)ccc1N1CCCC1 | 16µM | n | u | n
CS(=O)(=O)c1sc2nc(-c3cccs3)cc(-c3ccccc3)c2c1N | 7.9µM | u | u | n
Cc1ccc(CNc2ccc(O)cc2)cc1 | 10µM | u | u | n
C=Cc1cccc(C)c1 | n | n | n | x
O=c1c(-c2ccc(F)cc2)nc2cnc(Oc3cccc(Cl)c3)nc2n1C[C@H]1CCCO1 | u | n | n | n
CCOc1nc(C#N)nc(N2CCCCC2)n1 | 12.6µM | n | n | n
CCCCOc1ccc(-c2c(C#N)c(N)nc(SCC(N)=O)c2C#N)cc1 | n | n | u | u
